# Source: PubChem BioAssay (National Center for Advancing Translational Sciences (NCATS))
# TDP43 rescue – rescues yeast growth from TDP-43 toxicity; TDP-43 expressing yeast growth rescue, BacTiter-Glo, 24 h; Potency, µM (highest dose often 46.1 µM), inactives show top-dose growth rescue (activation), hits mostly activators; 410,000 compounds, 1.8% hits; note: % of control where 0% means no effect; nearly all actives have a fitted effect of over 50% in size
#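 Yeast cells expressing TDP-43 under galactose induction are exposed to compounds for 24 hr at 30 deg C. BacTiter-Glo luminescence measures growth, so protective compounds score as activators.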
# FUS yeast rescue – suppressors of FUS proteinopathy in yeast; S. cerevisiae FUS-expressing, growth rescue, OD600, 24 h; Potency, µM (highest dose often 76.6 µM), hits mostly activators; 390,000 compounds, 0.24% hits; AID 1347120;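 note: plate controls were DMSO vehicle for no effect and reference control for full effect; nearly all actives have a fitted effect of over 55% in size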
#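 Galactose (2%) drives FUS expression in yeast precultured in raffinose; seeding density OD 0.005. Test compounds incubated 24hr at 30C and 99% humidity before absorbance at 600 nm was measured.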
# Abeta yeast res – compounds reversing amyloid beta toxicity in yeast; yeast expressing A-beta42, growth rescue, OD600, 48 h; response scale: 0% DMSO, 100% iron-clioquinol control; 410,000 compounds, 0.063% hits; Potency, µM (series often up to 46.1 µM), hits mostly activators; note: nearly all actives have a fitted effect of over 55% in size
#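 Yeast growth medium received pinned compounds, then yeast cells expressing toxic A-beta were added; plates incubated at 30 C for 48 hr. Growth read as absorbance at 600 nm, normalized to DMSO and equimolar FeCl3 plus clioquinol controls.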
# Mito fusion yeast – blocks mitochondrial division or promotes mitochondrial fusion. 320,000 compounds, 0.23% hits. S. cerevisiae fusion-defective mutant growth rescue, CellTiterGlo 48 h. Potency, µM (series often up to 46.1 µM), for inactives: at the highest dose growth rescue (activation), actives largely listed as activators. AID 485298; note: % of control where 0% means no effect; nearly all actives have a fitted effect of over 45% in size
#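 Read-out: ATP-based luminescence (CellTiterGlo, 10 min ambient) reporting growth of fusion-defective ts yeast after 48 hours at 37C on glycerol/ethanol YPEG medium in the presence of compound.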
# aSyn rescue – rescues yeast growth from alpha-synuclein toxicity; Yeast expressing alpha-synuclein, growth rescue, BacTiter-Glo, 24 h; Potency, µM (highest dose often 46.1 µM), for the others: at the top dose growth rescue (activation), actives largely listed as activators; 370,000 compounds, 0.14% hits; note: % of control where 0% means no effect; nearly all actives have a fitted effect of over 65% in size
#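 Readout is rescue of growth in alpha-synuclein-expressing yeast, so inhibitors of toxicity appear as activators. Growth after 24 hr at 30 deg C in galactose medium is quantified by luminescence.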
# * marks the source's active call; other numbers are inactive results; i = inactive; ? = inconclusive; · = not tested or not shown. Sampled rows, rich in hits. Any-hit rate of the full collection: about 2.2%. Calls come from the whole dose curve; as a rule, active = well fitted curve in the direction sought with a large enough effect; inconclusive = small, poorly fitted or top-dose-only effect, or another doubt; inactive = no such curve, though single readings can be large; an effect the other way counts as inactive or inconclusive. Potency is the fitted concentration of half-maximal effect.
SMILES,TDP43 rescue,FUS yeast rescue,Abeta yeast res,Mito fusion yeast,aSyn rescue
COc1ccc2c(c1)c(CCN1CCOCC1)c(C)n2C(=O)c1cccc(Cl)c1Cl,·,·,·,?,-1%
CCCC1COC(Cn2cncn2)(c2ccc(Cl)cc2Cl)O1 (centres undefined),?,i,?,?,13%
O=c1[nH]c2ccccc2n1C1CCN(C(c2ccccc2OC(F)(F)F)c2nnnn2Cc2ccccc2)CC1 (centres undefined),25%,20µM*,i,·,2%
COc1ccc2c(c[n+](C)c3c4cc5c(cc4ccc23)OCO5)c1OC,·,·,·,5.8µM*,-10%
Cc1cccc(C)c1-n1nnnc1C(c1cccc2ccccc12)N1CCC(n2c(=O)[nH]c3ccccc32)CC1 (centres undefined),22µM*,i,i,·,-2%
C[C@@H]1O[C@@H](O[C@@H]2C=C3CC[C@@H]4[C@@H](CC[C@]5(C)[C@H](c6ccc(=O)oc6)CC[C@@]45O)[C@@]3(C)CC2)[C@H](O)[C@H](O)[C@H]1O,·,·,·,·,0%
CCCCN1C(=O)NC(=O)C2(Cc3c(nc4c(C)cccn4c3=O)N3CCc4ccccc4C32)C1=O (centres undefined),35µM*,?,i,?,18%
Cc1nc2cc(OC(=O)N(C)Cc3cccc(-c4ccncc4)c3)ccc2s1,10µM*,i,i,·,2%
CCOc1ccc(C2CC(c3c(O)n(C)c(=O)n(C)c3=O)=NN2)cc1 (centres undefined),0%,?,i,-6%,0%
Cn1c(=O)oc2cc(S(=O)(=O)Nc3cccc([N+](=O)[O-])c3)ccc21,-15%,i,i,?,-1%
Nc1ccc(Br)cc1C(=O)c1ccccc1,16µM*,i,i,12%,?
N#CC(C#N)=Cc1ccc(C=C(C#N)C#N)cc1,-2%,i,i,-2%,3%
O=C1/C(=C/c2cc([N+](=O)[O-])ccc2Cl)N2CCC1CC2,18µM*,i,i,-8%,4%
CN(C)c1c([N+](=O)[O-])cc(N2C(=O)C=CC2=O)cc1[N+](=O)[O-],-91%,i,i,·,-79%
Clc1ccc(COC(Cn2ccnc2)c2ccc(Cl)cc2Cl)cc1 (centres undefined),?,i,i,3.2µM*,?
O=c1c2ccccc2[se]n1-c1ccccc1,-94%,i,i,0.46µM*,-92%
CC(=O)Nc1ccc(OC(=O)N2CCN(/[N+]([O-])=N/Oc3ccc([N+](=O)[O-])cc3[N+](=O)[O-])CC2)cc1,·,·,·,·,-29%
Cc1c(C(c2ccc(F)cc2)c2c(O)c3ccccc3oc2=O)c(=O)n(-c2ccccc2)n1C (centres undefined),?,?,?,5%,4%
CCOC(=O)[C@]12Cc3cc(OC)ccc3[C@H]1N(C)C(=O)c1cc(OC)ccc12,?,i,i,·,4%
Cc1ccc(S(=O)(=O)N(C)C[C@@H]2Oc3ncc(Br)cc3C(=O)N([C@H](C)CO)C[C@@H]2C)cc1,6%,i,i,·,8%
O=C(Nc1ccc2c(c1)OCCO2)c1cccn(Cc2cccc(F)c2)c1=O,35µM*,i,i,·,·
C[C@H]1O[C@@H](O[C@H]2[C@@H](O)C[C@@H](O[C@H]3[C@@H](O)C[C@H](O[C@H]4CC[C@@]5(C)[C@H](CC[C@@H]6[C@@H]5CC[C@]5(C)[C@@H](C7=CC(=O)OC7)CC[C@]65O)C4)O[C@@H]3C)O[C@@H]2C)C[C@H](O)[C@@H]1O,·,·,·,·,2%
CN(N=O)c1cc(O)ccc1O,·,·,·,23µM*,-89%
O=C(Cn1c(=O)oc2ccccc21)N1CCCC1,-6%,i,i,?,1%
CC1(c2ccc(Cl)cc2Cl)OCC(Cn2cncn2)O1 (centres undefined),4%,i,i,-2%,9%
SMILES,TDP43 rescue,FUS yeast rescue,Abeta yeast res,Mito fusion yeast,aSyn rescue
COc1ccc(Nc2c(-c3cc(Br)ccc3O)nc3ncccn23)cc1OC,?,i,i,·,·
O=C(C1CCN(S(=O)(=O)c2ccc(Br)s2)CC1)N1CCN(c2ccc(F)cc2)CC1,?,i,i,·,·
COc1ccc(N2C(=O)/C(=C/c3ccc(C)o3)C(=O)NC2=S)cc1,7.1µM*,i,i,3%,5%
COC(=O)C1(C(=O)OC)C[C@H](c2ccc(OC)cc2)N(Cc2ccccc2OC)[C@@H]1c1ccccc1,5%,i,i,·,?
NC(Cc1ccc(C(F)(F)F)cc1)c1csc(Nc2nncc3ccccc23)n1 (centres undefined),?,?,i,·,-54%
COc1ccc(CCn2c(O)c(C=NCc3cccnc3)c(=O)[nH]c2=O)cc1OC,1%,i,?,-3%,5%
COC(=O)C1=C(c2ccc(-c3ccccc3)c(F)c2)C[C@@H]2CC[C@H]1N2C(=O)N1CCOCC1,20µM*,?,i,27%,-6%
O=S(=O)(c1ccc(Cl)cc1)N1CCC(n2cnc3cc(C(F)(F)F)ccc32)CC1,32µM*,·,i,·,?
Oc1ccc(Cl)cc1Sc1cc(Cl)ccc1O,-92%,i,i,·,-36%
CN1Cc2ccccc2-n2nncc2C1,5%,i,i,·,-2%
CCC(C)(C)n1nnnc1C(c1cccs1)N1CC=C(c2ccc(F)cc2)CC1 (centres undefined),-18%,i,i,10µM*,-19%
O=C1NCN(c2ccccc2)C12CCN(CC1COc3ccccc3O1)CC2 (centres undefined),·,·,·,21µM*,9%
Cc1c(C(c2ccccc2Cl)c2c(O)c3ccccc3oc2=O)c(=O)n(-c2ccccc2)n1C (centres undefined),7.9µM*,i,i,-27%,11%
c1ccc(N2CCN(c3ncnc4c3nc3n4CCCC3)CC2)cc1,?,i,i,·,·
COC(=O)C1=C(c2ccc(OC(F)(F)F)cc2)C[C@@H]2CC[C@H]1N2C(=O)N1CCCCC1,35µM*,?,i,22%,-22%
CCC(=O)CC(c1ccccc1)c1c(O)c2ccccc2sc1=O (centres undefined),25µM*,i,i,26%,-17%
COc1cc(O)c(C(=O)O)c(-c2cc(O)c(O)cc2C)c1,17%,i,?,-13%,14µM*
Nc1ccc2c3c(cccc13)-c1ccccc1-2,11µM*,i,i,·,-13%
COc1cccc(-n2cnc3scc(-c4cccs4)c3c2=O)c1,18µM*,i,i,22%,9%
CC(=O)N1CCN(c2ccc(OC[C@@H]3CO[C@@](Cn4ccnc4)(c4ccc(Cl)cc4Cl)O3)cc2)CC1,·,·,·,·,3.2µM*
C=C(C=O)C[C@@H]1C[C@H](O)C2OC3C[C@]4(C)OC5/C=C\CC6OC7C(CC=CCC6OC5CCCC4OC3CC2O1)OC1CC2OC3CC(=O)OC3C[C@@H](C)C[C@@]2(C)OC1C[C@@H]7C (some centres undefined),22µM*,i,i,·,0%
